# Assay outcomes from PubChem.
# An excerpt weighted towards active compounds, which were near 1.3% of everything screened.
# MBNL1 CUG block: blocks human MBNL1 binding to CUG repeat RNA. Q9NR56. Potency, µM (highest dose often 57.5 µM), actives largely listed as inhibitors. TR-FRET MBNL1-His/biotin-(CUG)12 binding, 665/545 ratio. AID 2675. 0.036% of 280,000 active; active means well fitted inhibition curve with a large enough effect in the signal ratio, with a control signal flat, not every such curve was filed as active; inconclusive means small, poorly fitted or top-dose-only effect, or effect the other way, or a change in a side signal; inactive means no such curve, though single readings can be large or run the other way; the % refers to the signal ratio
#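 TR-FRET readout: Ex 340 nm, 665/545 nm emission ratio, normalized to buffer-only (basal) and MBNL1-(CUG)12 controls. Complex of MBNL1-His with Biotin-(CUG)12, compounds 92 nM–58 uM, incubated 60 min at room temperature.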
# TRPV1 PAM: potentiators of human vanilloid receptor 1 (TRPV1) | potentiation, % at 8.33 µM | Q8NER1 | TRPV1-expressing cells, Fluo-8 calcium influx, capsaicin EC20 potentiation | 0.02% of 320,000 active; in the data active means potentiation above about 80%; inconclusive means between about 30% and that limit
# Target sequence (Q8NER1 whole entry, looked up): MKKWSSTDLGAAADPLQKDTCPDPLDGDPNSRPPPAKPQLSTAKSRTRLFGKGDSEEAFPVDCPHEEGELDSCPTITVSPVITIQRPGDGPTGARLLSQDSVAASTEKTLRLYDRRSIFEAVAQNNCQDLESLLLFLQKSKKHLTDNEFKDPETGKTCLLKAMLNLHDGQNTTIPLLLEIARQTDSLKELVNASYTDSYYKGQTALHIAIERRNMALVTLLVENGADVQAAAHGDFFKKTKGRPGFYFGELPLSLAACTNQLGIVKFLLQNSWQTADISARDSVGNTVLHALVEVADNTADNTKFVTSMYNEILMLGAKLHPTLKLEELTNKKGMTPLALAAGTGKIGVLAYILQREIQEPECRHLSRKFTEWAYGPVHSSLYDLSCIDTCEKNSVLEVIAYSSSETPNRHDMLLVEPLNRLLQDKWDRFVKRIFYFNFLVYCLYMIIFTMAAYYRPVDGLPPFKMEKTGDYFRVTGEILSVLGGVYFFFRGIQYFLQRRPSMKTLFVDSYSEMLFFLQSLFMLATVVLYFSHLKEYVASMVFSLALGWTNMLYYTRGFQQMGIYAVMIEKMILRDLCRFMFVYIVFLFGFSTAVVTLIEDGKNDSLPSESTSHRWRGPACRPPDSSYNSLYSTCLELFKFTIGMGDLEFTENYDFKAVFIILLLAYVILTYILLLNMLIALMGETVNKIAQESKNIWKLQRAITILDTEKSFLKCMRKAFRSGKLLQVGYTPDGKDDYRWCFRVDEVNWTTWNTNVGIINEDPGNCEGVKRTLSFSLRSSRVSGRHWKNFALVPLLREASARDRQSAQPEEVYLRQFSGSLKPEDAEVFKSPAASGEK
#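 Cells expressing TRPV1 were dye-loaded with Fluo-8 and read kinetically: 10 s baseline, 3 min after compound (agonist portion), then 2 min after EC20 capsaicin (allosteric enhancer portion). Calcium-bound dye fluorescence at 480/520 nm.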
# hERG WT inh: KCNH2 (human, wildtype) channel inhibition; U2OS, BacMam KCNH2, thallium flux FluxOr; stronger effect = lower value; activity change, % at 1.84 µM; 0.37% of 340,000 active; AID 720551;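 active means maximum activity change below -70%; inconclusive means maximum activity change between -70% and -50%; inactive means maximum activity change above -50%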
#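 U2OS cells transduced with wild-type KCNH2 virus are loaded with FluxOr dye for 45 min, and thallium flux is measured in kinetic reads before and after stimulation buffer. Rate constants are normalized to DMSO controls.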
# KCNH2 3.1 block: KCNH2 3.1 (human) potassium channel inhibition | U2OS KCNH2 3.1, thallium flux FluxOr; stronger effect = lower value | activity change, % (tested at about 1.8 µM) | 0.95% of 340,000 active;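 active means maximum activity change below -70%; inconclusive means maximum activity change from -70% to -50%; inactive means maximum activity change above -50%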;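 further: thallium influx rate constant from kinetic fluorescence after stimulation buffer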
#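 FluxOr-based Tl+ influx in U2OS cells transduced with KCNH2 3.1 virus; rate constants normalized to DMSO controls.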
# TRPV1 ag: activates the human vanilloid receptor TRPV1 | TRPV1-expressing cells, Fluo-8 calcium influx, agonist mode | activation, % at 8.33 µM | 0.19% of 320,000 active | AID 540275; in the data active means activation above about 80%; inconclusive means between about 30% and that limit
#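 Cells expressing TRPV1 were dye-loaded with Fluo-8 and read kinetically: 10 s baseline, 3 min after compound (agonist portion), then 2 min after EC20 capsaicin (allosteric enhancer portion). Calcium-bound dye fluorescence at 480/520 nm.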
# Hits are given with their value; – = inactive; ? = inconclusive; · = no result shown.
SMILES,MBNL1 CUG block,TRPV1 PAM,hERG WT inh,KCNH2 3.1 block,TRPV1 ag
Cc1ccccc1CN1CCc2c(OCC(=O)N3CCCc4ccccc43)cccc2C1=O,·,–,-123,–,–
COc1ccccc1C1CCN(Cc2ccc3ccccc3c2)CC1,–,–,-209,-188,–
CC1CN(c2nc3c(c(=O)n(Cc4ccc(Cl)cc4)c(=O)n3C)n2C)CC(C)O1 (configuration not stated),–,–,–,–,106.3
COc1ccc(S(=O)(=O)N2CCCCC2)cc1C(=O)N1CCCC1,–,–,-70,–,–
O=C(/C=C/c1ccc(OC(F)F)cc1)Nc1cccc(S(=O)(=O)N2CCOCC2)c1,–,–,–,-72,–
CCc1noc(C)c1C(=O)NCCN1C(=O)S/C(=C\c2ccccc2F)C1=O,·,·,–,-77,·
COc1cccc(-c2nnc(NC(=O)C3CCCCC3)o2)c1,–,–,–,-84.2,–
CCc1ccc2nc(SCC(=O)Nc3nnc(C)s3)c(C)cc2c1,–,–,–,-91,–
CCC(C)(C)N(C(=O)CCC(=O)Nc1cc(C)on1)C(C(=O)NC(C)(C)C)c1ccc(OC)cc1 (configuration not stated),–,–,–,–,–
O=C(c1ccccc1)N1CCc2[nH]nc(-c3ccccc3)c2C1,–,–,–,-93.6,–
Cc1cc(NC(=O)c2ccc(-c3ccccc3F)o2)no1,·,–,–,-198,?
C=C(C)CN1CCN(S(=O)(=O)c2ccc(C)c(N(C)S(=O)(=O)c3ccc(C)cc3)c2C)CC1,·,–,–,–,–
CN(CC(=O)Nc1cccc(S(=O)(=O)NC2=NCCC2)c1)Cc1ccccc1Cl,·,–,–,–,–
CCCCN1C(=O)C(=O)c2cc(Cl)ccc21,·,·,–,–,·
COc1ccc(-c2[nH]ncc2CN2CCN(c3ccc(F)cc3)CC2)cc1,–,–,–,–,–
CC(=O)Nc1ccc(S(=O)(=O)NCC2CCC(C(=O)NCc3ccccc3)CC2)cc1 (configuration not stated),–,–,·,–,–
CN(C)c1ccc2nc3ccc(=[N+](C)C)cc-3sc2c1,?,–,–,–,–
CCc1nnc(NC(=O)Cc2c[nH]c3ccccc23)s1,–,–,–,-144,–
CCc1nc(N2CCN(C(=O)CCCl)CC2)c2c3c(sc2n1)CCCC3,·,·,–,–,·
CN1CCC(N(C)CC(=O)Nc2cccc(Oc3ccccc3)c2)CC1,–,–,–,-95,–
COc1cc2c(cc1OC)C(C(=O)Nc1ccc(F)c(Cl)c1)CC(=O)N2 (configuration not stated),–,–,–,-110.2,–
O=C(COC(=O)c1ccc(Cl)nc1)NCCc1ccc(F)cc1,·,·,–,–,·
COc1ccc(CC(=O)Nc2ccc(S(=O)(=O)N3CCCC3)cc2)cc1OC,·,·,–,–,·
Cn1c(N)c(N=O)c(=O)n(C)c1=O,?,–,–,–,–
COc1cc(NC(=O)Nn2cnnc2)cc(OC)c1OC,–,–,–,–,–
SMILES,MBNL1 CUG block,TRPV1 PAM,hERG WT inh,KCNH2 3.1 block,TRPV1 ag
Cc1ccc(C)c(N2CCN(C(=S)Nc3ccc4nc(N5CCN(C)CC5)cc(C)c4c3)CC2)c1,–,–,-115,-90,–
O=C(Nc1ccc(F)cc1)c1ccc2snnc2c1,–,–,–,–,82
CC1CC(C)CN(CCCCOc2ccc([N+](=O)[O-])cc2)C1 (configuration not stated),?,–,?,-99,–
CCCC(C)CO (configuration not stated),·,–,–,–,–
Cc1cc(C)n(-c2nc3ccccc3n3cnnc23)n1,?,–,–,-103,–
Cc1cc(NC(=O)CCCN2C(=O)c3cccnc3C2=O)no1,?,?,–,–,–
CCOc1ccc(/C=N/n2c(SC)nnc(C(C)(C)C)c2=O)cc1,–,–,-80,–,–
CC1=CC(C)C(C(=O)O)C(C(=O)N2CCN(C)CC2)C1 (configuration not stated),–,–,–,–,–
CCc1ccc(C2=NN(C(C)=O)C(c3ccco3)C2)cc1 (configuration not stated),–,–,–,–,–
Cc1nc2c(C)cccn2c1C(=O)c1ccccc1,–,–,–,-83.5,–
Cc1c(Cl)ccc2sc(NC(=O)c3ccco3)nc12,–,–,–,–,90
O=C(COC(=O)Cc1ccc(Cl)cc1)NCc1ccc(Cl)cc1,·,·,–,–,·
O=C(c1ccc([N+](=O)[O-])cc1)N(Cc1ccc(Br)cc1)N1C(=O)CCCC1=O,–,–,-83.7,?,–
O=C1C2C3CCCC3=C3CCCC3C2C(=O)N1c1ccccc1Cl (configuration not stated),·,–,·,·,–
COC(=O)c1ccc(Cn2cnc3c(cnn3-c3ccc(Cl)cc3)c2=O)o1,–,–,–,-74.7,–
O=C(Nc1ccccc1Oc1cccnc1)C1CCCN(C/C=C/c2ccc(F)cc2)C1 (configuration not stated),–,–,-98,-93,–
O=P(c1ccccc1)(c1ccccc1)N(c1ccccc1)c1ccccc1,–,–,–,-70.0,–
COC(=O)[C@H]1C[C@@]2(O)CN(S(=O)(=O)c3ccc(C)cc3)C[C@@]2(OC(=O)NCc2ccccc2)C[C@H]1C(=O)OC,·,·,–,–,·
N#CC1(NC(=O)COc2cccnc2[N+](=O)[O-])CCCCC1,·,–,–,–,–
O=C(Nc1ccc(F)cc1)Nn1cnnc1,–,–,–,–,–
O=C(Cc1ccc(F)cc1)NC1CCCCCC1,–,–,–,-87,?
COc1ccc(CCn2c(=N)c(C(=O)NC3CCCCC3)cc3c(=O)n4ccccc4nc32)cc1,?,–,?,-86.7,?
Cc1ccc(N(CC(=O)NCc2ccco2)C(=O)CCC(=O)Nc2ccccn2)c(C)c1,–,–,–,–,–
C=C1CCN([C@@H](CC(C)C)C(=O)NCc2ccco2)S(=O)(=O)c2ccccc21,·,·,–,–,·
Cc1c(CN2CCC(n3nccc3NC(=O)c3cccc(F)c3)CC2)cnn1C,–,–,–,·,–
COc1ccc(N2CCN(S(=O)(=O)c3cc(C)ccc3OC)CC2)cc1,–,–,–,–,–
CSCCC(NC(=O)c1ccc(Cl)c([N+](=O)[O-])c1)C(=O)N1CCN(C/C=C/c2ccccc2)CC1 (configuration not stated),·,–,–,-97,–
COCCCN(C(=O)c1ccco1)c1nc(-c2ccc(OC)cc2)cs1,–,–,–,–,–
